Bioassay records: PubChem, National Center for Advancing Translational Sciences (NCATS)
This is a sample that favours compounds with a hit; in the whole collection about 8% have one here.
SW480 rereplic: DNA re-replication induction in SW480 cells. SW480 DNA re-replication, Hoechst DNA content imaging, 48 h. 340,000 tested, 1.8% active. Potency, µM (highest dose often 46.1 µM), without a hit: at the highest dose re-replication activation, hits mostly activators; further: % of control where 0% means no effect; nearly all actives have a fitted effect of over 55% in size
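Readout is total intensity of Hoechst-stained nuclei, excited at 405 nm and collected at 500-530 nm. Compound treatment lasted 48 hr at 37 C in 5% CO2 before staining.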
KB-V1 cytotox: kills drug-selected multidrug resistant KB-V1 cells; KB-V1 MDR cells viability, CellTiter-Glo, 72 h; Potency, µM (highest dose often 46.1 µM), usual class: cytotoxic; 400,000 tested, 3.4% active; further: on the % scale 0 is the no-effect control and ±100 the full control effect; nearly all actives have a fitted effect of over 60% in size
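Drug-selected KB-V1 cells, grown in DMEM lacking phenol red with 10% FBS, receive compound titrations; after three days at 37 degrees C, surviving cell ATP is quantified by CellTiter-Glo luminescence and responses normalized and curve-fitted.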
KB-3-1 tox: KB-3-1 parental cell cytotoxicity; KB-3-1 viability, CellTiter-Glo ATP luminescence, 72 h; Potency, µM (top dose mostly 46.1 µM), most hits filed as cytotoxic; 400,000 tested, 1.4% active; AID 1347075; further: on the % scale 0 is the no-effect control and ±100 the full control effect; nearly all actives have a fitted effect of over 60% in size
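72 h, 37 °C compound treatment of KB-3-1 parental cells; CellTiter-Glo added, 10 min, luminescence read. Data corrected against DMSO-only plates and normalized before curve fitting.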
MCF10A rerep: DNA re-replication induction in MCF 10a cells. AID 624296. 350,000 tested, 2.9% active. MCF 10A DNA re-replication, Hoechst nuclear intensity, 48 h. Potency, µM (titrated, usually from 46.1 µM), for inactives: at the highest dose activity, positive = re-replication, actives largely listed as activators; further: % of control where 0% means no effect; nearly all actives have a fitted effect of over 50% in size
HT1080-NT tox: kills 2HG-producing HT-1080-NT fibrosarcoma cells; HT-1080-NT fibrosarcoma viability, CellTiter-Glo ATP luminescence, 48 h; Potency, µM (titrated, usually from 46.1 µM), inactives show top-dose activity, negative = less viability, most hits filed as cytotoxic; 360,000 tested, 1.6% active; AID 686970;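 further: NT is the 2HG producing partner of a matched IDH1 knockdown line; 0% = DMSO-treated cells and -100% = media-only wells without cells; nearly all actives have a fitted effect of over 55% in size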
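HT-1080-NT; 750 cells/well; 5% FBS RPMI; 48 h compound, 37 degrees C; CellTiter-Glo luminescence; curve fitting and curve-class assignment.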
HT1080 IDH1KD tx: toxicity to HT-1080 IDH1 knockdown cells (counter line); 360,000 tested, 2% active; Potency, µM (top dose mostly 46.1 µM), for inactives: at the top dose activity, negative = toxicity, hits mostly cytotoxic; HT-1080 IDH1 knockdown viability, ATP luminescence, 48 h;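 further: 0% = DMSO wells and -100% = cell-free medium wells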
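CellTiter-Glo luminescence after 48 h compound exposure at 37 degrees C of IDH1-knockdown HT-1080 cells in 5% FBS RPMI. %Activity scaled between DMSO wells and cell-free media wells, with curves fitted and assigned curve classes.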
* = called active by the depositor; i = inactive; ? = inconclusive; · = no result shown; [ ] = another dose, or the depositor's remark. The call rests on the fitted dose curve; in most records, active means well fitted curve in the direction sought with a large enough effect; inconclusive means small, poorly fitted or top-dose-only effect, or another doubt; inactive means no such curve, though single readings can be large; an effect the other way counts as inactive or inconclusive. Potency means the concentration at half of the fitted maximal effect.

SMILES	SW480 rereplic	KB-V1 cytotox	KB-3-1 tox	MCF10A rerep	HT1080-NT tox	HT1080 IDH1KD tx
CC#CC#Cc1cccc(=O)o1	23.7%	?	i	18.4µM*	?	20.6µM*
CC1(c2nnnn2Cc2ccccc2)CCC(=O)N1CC(F)(F)F (configuration not stated)	·	i	i	·	16.1%	2.0%
Cc1cc(C)c2c3c(sc2n1)C(c1cccc(F)c1)C(C#N)=C(N)O3 (configuration not stated)	18.4µM*	?	i	8.2µM*	12.3%	5.4%
COc1ccc(NC(=O)C2CC(c3ccc(Cl)cc3)=NO2)cc1 (configuration not stated)	2.5%	i	i	15.1%	11.0%	0.4%
CCOC(=O)c1sc(NC(=O)CSc2nnc(C)s2)c(C(=O)OCC)c1C	-12.7%	1.64µM*	i	3.1%	0.9%	1.3%
OCc1ccc(-c2ccc3nccn3c2)cc1	·	i	i	·	-7.6%	-1.1%
CN(C)S(=O)(=O)c1cccc(N=C2NN=C(c3ccccc3)CS2)c1	13µM*	?	?	11.5%	?	?
COc1ccccc1[C@@H]1C(c2cccc(C)c2)=NN(c2ccc(Br)cc2)[C@H]1C(=O)N1CCOC1=O	20.6µM*	i	i	?	-1.7%	2.2%
C[C@H](O)[C@@H]1CN2CCc3c([nH]c4ccccc34)[C@@H]2C[C@@H]1N(C)C(=O)Nc1cc(Cl)cc(Cl)c1	·	i	?	·	?	?
CCOC(=O)CCCOC(=O)c1ccc(S(=O)(=O)N(C)C)cc1	1.6%	i	i	-1.3%	1.9%	1.1%
CS(=O)(=O)N1CCCC(C(=O)NC2CCCCCCC2)C1 (configuration not stated)	13.4%	?	i	23.1µM*	0.0%	0.0%
Cc1cnc2ccc3ccccc3c2c1C	·	i	5.17µM*	·	·	·
CCn1ncc(Br)c1C(=O)Nc1ccc(F)cc1F	20.6µM*	?	i	16.4µM*	6.9%	1.4%
CCc1ccc(OCC(=O)N/N=C(\C)c2ccccc2OC(F)F)cc1	-122.8%	16.4µM*	i	?	-11.1%	-8.0%
CCCc1nc2c(=O)n(C)c(=O)nc-2n(C)n1	0.651µM*	7.31µM*	4.61µM*	10.3µM*	3.66µM*	2.06µM*
CCOC(=O)N1CCN(C(=O)CN(c2cccc(C)c2)S(=O)(=O)c2ccccc2)CC1	-3.8%	2.91µM*	i	0.5%	10.7%	9.1%
O=C(N/N=C/C(Br)=C/c1ccccc1)c1ccccc1[N+](=O)[O-]	?	i	i	?	-2.9%	-0.8%
O=C1C=C(N2CCOCC2)c2cccc3cccc1c23	·	?	i	·	-14.9%	-11.2%
CC(=O)c1ccc(NS(=O)(=O)c2cc(-c3cnc(C4CC4)o3)ccc2C)cc1	?	?	?	?	20.6µM*	?
CCOC(=O)c1c(NC(=O)/C=C\C(=O)O)sc(C)c1-c1ccccc1	?	i	i	20.6µM*	?	?
c1ccc2c(N3CCOCC3)nc(-c3ccncc3)nc2c1	7.3%	13µM*	?	22.1%	-27.6%	-7.4%[9.24 µM]
CCOC(=O)N/N=C/c1cc(C)n(-c2cccc3ccccc23)c1C	-75.1%	?	i	?	-2.1%	-25.9%
CCCCC12CN3CC(C)(CN(C1)C3c1cc(Br)ccc1O)C2=O (configuration not stated)	·	i	i	·	·	·
CCc1nc2c(sc3nc4c(cc32)COC(C)(C)C4)c(=O)n1Cc1ccco1	-6.2%	11.6µM*	?	2.6%	?	13.3%[9.24 µM]
O=C(N/N=C/C(Br)=C\c1ccccc1)c1n[nH]c2c1CCC2	0.517µM*	?	i	?	0.316µM*	0.562µM*
SMILES	SW480 rereplic	KB-V1 cytotox	KB-3-1 tox	MCF10A rerep	HT1080-NT tox	HT1080 IDH1KD tx
CN1CCN(CC(=O)N2CCn3c4c(c5cc(C6CCCCC6)ccc53)CCCC42)CC1 (configuration not stated)	24.1%	i	?	?	?	23.1µM*
CCC(COC(=O)Nc1cccc(C)c1C)NC(=O)OCC(C)C (configuration not stated)	-2.2%	9.2µM*	i	-2.8%	-4.5%	-14.8%
CC(=O)N1CCN(c2ccc(NC(=O)c3ccco3)cc2)CC1	-22.4%	i	i	-0.3%	-3.8%	11.1%
CCOC(=O)c1cc2sccc2n1CC(=O)N1CCCc2ccccc21	2.0%	?	i	-6.6%	0.0%	0.0%
CC1CCCCN1c1ncnc2ccccc12 (configuration not stated)	9.9%	?	?	-8.6%	17.8µM*	1.4%
Cc1ccc(C(C[N+](=O)[O-])c2c(-c3ccccc3O)[nH][nH]c2=O)cc1 (configuration not stated)	14.6µM*	?	?	11.6µM*	?	9.2µM*
COc1ccc(CCNC(=O)c2cc3c(=O)n4cccc(C)c4nc3n(CCCN3CCOCC3)c2=N)cc1	2.59µM*	i	i	?	?	-26.7%
Oc1ccc2ccccc2c1C=NNc1ccccn1	7.31µM*	0.517µM*	?	?	?	?
CCOC(=O)N1CCN(C(=S)NC(=O)c2cc(Br)ccc2Cl)CC1	-4.4%	i	i	4.3%	9.8%	3.1%
Cc1ccc2c(c1)C(=O)C(=O)N2CC1COc2ccccc2O1 (configuration not stated)	23.1µM*	20.6µM*	?	?	-2.4%	?
CN(C)c1nccc(N(Cc2ccccc2)Cc2ccccc2)c1C#N	-3.0%	13µM*	?	?	-18.3%	-1.9%[9.24 µM]
N#Cc1c(NC(=O)C2CC(c3ccccc3O)=NO2)sc2c1CCC2 (configuration not stated)	-38.6%	20.6µM*	i	?	-0.3%	-7.0%
O=C(CN1CCc2ccccc2C1)NC1CCCC1	18.4µM*	i	i	7.7%	7.2%	7.3%
OCC1(Cc2cccc(Cl)c2)CCCN(Cc2cnn(-c3ccccc3)c2)C1 (configuration not stated)	131.5%	i	i	?	-1.8%	-14.8%
